# In PubChem BioAssay:
# Unmarked numbers belong to inactive results. For some of these results: Results with a measured potency or affinity are listed apart. The source made the active and inactive calls. Unless noted, how the calls were made is not given here.
# How the values were obtained:
# [1] = antimalarial activity against Dd2 strain (AID 2302;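 active means growth inhibition above 50% at the single 2 µM test dose, taken to imply half-maximal potency below 2 µM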;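 further: 0% = DMSO untreated growth and 100% = chloroquine plus artemisinin killed control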); details: P. falciparum Dd2 in RBCs, LDH growth readout, 72 h; at 2 µM; stronger effect = higher value
# [2] = human hepatoma cell viability loss – ATP luminescence, cytotoxicity control for P. falciparum antimalarial project, primary screen (AID 2303;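 active means inhibition above 50%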;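 further: 0% = DMSO wells and 100% = digitonin-killed cells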); details: HepG2 viability, 24-48 h, at 10 µM, stronger effect = higher value
# [3] = target: L-lactate dehydrogenase (Plasmodium falciparum (isolate CDC / Honduras)) (UniProt Q27743); experiment: PfLDH activity inhibition – cell lysate, 3D7 strain, counter-screen for P. falciparum growth inhibition project (AID 2304);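 further: 0% = vehicle and 100% = reference inhibitor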; details: P. falciparum 3D7 crude extract, LDH APAD/NBT absorbance; at 2 µM; stronger effect = higher value
# Chain of L-lactate dehydrogenase (Plasmodium falciparum (isolate CDC / Honduras)) (Q27743 whole entry, looked up): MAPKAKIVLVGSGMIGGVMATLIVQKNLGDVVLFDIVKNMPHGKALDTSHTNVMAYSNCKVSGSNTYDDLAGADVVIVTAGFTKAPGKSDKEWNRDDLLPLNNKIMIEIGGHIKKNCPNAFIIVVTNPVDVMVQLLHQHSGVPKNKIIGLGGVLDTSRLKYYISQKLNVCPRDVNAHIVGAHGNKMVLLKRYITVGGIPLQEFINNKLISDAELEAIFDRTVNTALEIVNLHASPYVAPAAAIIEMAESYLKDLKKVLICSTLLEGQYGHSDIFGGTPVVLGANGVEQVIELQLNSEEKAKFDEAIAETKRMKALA
# [4] = inhibition of 3D7 malaria parasite growth – strain 3D7 (AID 2306);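 further: 0% = DMSO wells and 100% = chloroquine plus artemisinin control wells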; details: P. falciparum 3D7 erythrocytic growth, LDH absorbance, 72 h; at 2 µM; stronger effect = higher value
# [5] = target: Calcium-dependent protein kinase 1 (Plasmodium falciparum (isolate 3D7)) (UniProt P62344); experiment: PfCDPK1 kinase inhibitors, biochemical, TCAMS library (AID 1159585; cut-off not given, nearly all actives have IC50 up to about 0.98 µM;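 further: inhibitors leave more ATP so luminescence rises with inhibition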); details: recombinant PfCDPK1, Kinase-Glo ATP depletion luminescence
# Chain of Calcium-dependent protein kinase 1 (Plasmodium falciparum (isolate 3D7)) (P62344 whole entry, looked up): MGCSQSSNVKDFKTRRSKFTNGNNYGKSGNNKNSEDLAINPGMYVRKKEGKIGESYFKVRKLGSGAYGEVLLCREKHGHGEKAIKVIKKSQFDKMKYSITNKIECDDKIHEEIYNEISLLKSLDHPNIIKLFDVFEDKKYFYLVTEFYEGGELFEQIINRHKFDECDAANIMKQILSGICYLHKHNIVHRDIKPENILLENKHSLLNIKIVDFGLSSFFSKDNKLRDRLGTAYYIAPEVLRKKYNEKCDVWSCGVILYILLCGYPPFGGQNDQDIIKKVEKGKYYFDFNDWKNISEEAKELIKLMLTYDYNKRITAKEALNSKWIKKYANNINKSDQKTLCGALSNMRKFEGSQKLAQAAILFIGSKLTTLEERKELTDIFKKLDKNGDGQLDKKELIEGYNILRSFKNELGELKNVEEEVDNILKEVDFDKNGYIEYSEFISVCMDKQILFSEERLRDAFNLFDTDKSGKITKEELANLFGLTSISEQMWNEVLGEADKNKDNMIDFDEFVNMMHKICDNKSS
# [6] = target: Plasmodium falciparum protein kinase 6 (PK6, PF3D7_1337100) (UniProt Q8IDW1); experiment: PfPK6 kinase inhibitors, biochemical, TCAMS library (AID 1159586); details: recombinant PfPK6, Kinase-Glo ATP depletion luminescence
# Chain of Plasmodium falciparum protein kinase 6 (PK6, PF3D7_1337100) (Q8IDW1 1-305): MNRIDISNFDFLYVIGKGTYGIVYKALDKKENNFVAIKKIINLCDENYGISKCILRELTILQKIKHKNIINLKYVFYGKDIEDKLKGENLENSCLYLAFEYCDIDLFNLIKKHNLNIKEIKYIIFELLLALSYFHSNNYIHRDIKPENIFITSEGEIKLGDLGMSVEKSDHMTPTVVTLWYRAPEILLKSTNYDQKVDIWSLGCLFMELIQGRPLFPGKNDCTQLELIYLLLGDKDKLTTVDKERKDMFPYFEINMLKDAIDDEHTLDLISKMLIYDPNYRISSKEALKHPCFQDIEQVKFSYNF
# [7] = target: Protein kinase 7 (PK7), Plasmodium falciparum 3D7 (PF3D7_0213400) (UniProt Q7YTF7); experiment: inhibition of Plasmodium PK7 catalytic activity – biochemical, TCAMS antimalarial set, Kinase-Glo luminescence (AID 1159587); details: recombinant PfPK7, Kinase-Glo ATP depletion luminescence
# Chain of Protein kinase 7 (PK7), Plasmodium falciparum 3D7 (PF3D7_0213400) (Q7YTF7 1-343): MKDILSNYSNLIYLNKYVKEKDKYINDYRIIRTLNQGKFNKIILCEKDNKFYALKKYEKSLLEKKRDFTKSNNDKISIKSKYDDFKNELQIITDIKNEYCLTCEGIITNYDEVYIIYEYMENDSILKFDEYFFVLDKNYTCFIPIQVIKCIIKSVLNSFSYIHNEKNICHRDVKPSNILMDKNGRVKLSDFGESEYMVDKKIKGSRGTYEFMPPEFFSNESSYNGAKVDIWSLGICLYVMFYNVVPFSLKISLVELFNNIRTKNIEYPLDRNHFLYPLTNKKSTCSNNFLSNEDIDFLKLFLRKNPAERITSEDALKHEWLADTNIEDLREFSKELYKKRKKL
# [8] = target: Calcium-dependent protein kinase 4 (Plasmodium falciparum (isolate 3D7)) (UniProt Q8IBS5); experiment: PfCDPK4 kinase inhibitors, biochemical, TCAMS library (AID 1159588; cut-off not given, nearly all actives have IC50 up to about 0.91 µM); details: recombinant PfCDPK4, Kinase-Glo ATP depletion luminescence
# Chain of Calcium-dependent protein kinase 4 (Plasmodium falciparum (isolate 3D7)) (Q8IBS5 whole entry, looked up): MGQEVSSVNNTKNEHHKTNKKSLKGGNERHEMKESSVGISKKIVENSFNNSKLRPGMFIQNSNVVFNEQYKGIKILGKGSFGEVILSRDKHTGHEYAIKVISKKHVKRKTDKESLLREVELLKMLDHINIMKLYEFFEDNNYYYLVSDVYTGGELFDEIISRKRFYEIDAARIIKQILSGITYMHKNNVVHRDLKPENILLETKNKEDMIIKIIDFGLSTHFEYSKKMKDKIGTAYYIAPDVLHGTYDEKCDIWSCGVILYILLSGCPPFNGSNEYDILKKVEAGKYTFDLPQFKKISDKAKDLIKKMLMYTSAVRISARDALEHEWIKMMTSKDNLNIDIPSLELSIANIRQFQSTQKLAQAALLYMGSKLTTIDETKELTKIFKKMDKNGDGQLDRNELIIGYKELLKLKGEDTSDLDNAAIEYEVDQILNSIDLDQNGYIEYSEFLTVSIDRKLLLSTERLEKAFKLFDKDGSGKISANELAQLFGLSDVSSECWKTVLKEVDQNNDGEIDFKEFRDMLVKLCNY
SMILES,growth inhibition [1],inhibition [2],inhibition [3],growth inhibition [4],outcome [5],outcome [6],outcome [7],outcome [8]
CNC(=C[N+](=O)[O-])NCCSCc1cc(C)c(CN(C)C)s1,96% (active),48%,-1%,98% (active),inactive,inactive,inactive,inactive
CC(C)(C)C(=O)Nc1ccccc1Oc1ccc(Cl)cc1,96% (active),54% (active),7%,92% (active),inactive,inactive,inactive,inactive
Cc1cccc2[nH]c(-c3ccc(-c4ccc(NC(=O)NCc5cccc(F)c5)cc4)s3)nc12,43%,70% (active),-6%,101% (active),inactive,inactive,inactive,inactive
CN1CCN(c2ccnc3ccc(NC(=O)Nc4cccc5c(C#N)cccc45)cc23)CC1,40%,-6%,8%,91% (active),inactive,inactive,inactive,inactive
CC(C)N1CCN(C(=O)c2ccc(CNCCCN3CCN(c4ccccc4C(F)(F)F)CC3)s2)CC1,42%,32%,-7%,98% (active),inactive,inactive,inactive,inactive
Cc1cccc2[nH]c(-c3ccc(-c4cccc(NC(=O)C(C)CN5CCN(C)CC5)c4)s3)nc12 (stereo unspecified),75% (active),11%,-6%,97% (active),inactive,inactive,inactive,inactive
CO/C(=C\C=C\c1cc2cc(Cl)c(Cl)cc2[nH]1)C(=O)NCCCN1CCN(c2cccc(OC)c2)CC1,93% (active),61% (active),0%,100% (active),inactive,inactive,inactive,inactive
C=CCOC(=O)N1CCC(CNCc2ccc(-c3ccc(-c4nc5ccc(C(F)(F)F)cc5[nH]4)cc3)cc2)C1 (stereo unspecified),98% (active),44%,-2%,103% (active),inactive,inactive,inactive,inactive
Cc1noc(-c2ccc(N3CCC(C(=O)N4CCN(C(C)C)CC4)CC3)cc2)n1,-2%,-12%,-5%,95% (active),inactive,inactive,inactive,inactive
N#CCCN1CCN(Cc2cccc(-c3ccc(-c4nc5ccc(F)cc5[nH]4)cc3)c2)CC1,35%,18%,-2%,100% (active),inactive,inactive,inactive,inactive
O=C(NCCCCN1CCC[C@@H]2c3cccc(O)c3CC[C@@H]21)c1ccc(-c2ccccc2)cc1,4%,18%,3%,93% (active),inactive,inactive,inactive,inactive
O=C(C=Cc1ccc(Cl)c(Cl)c1)NCCCCCN1CCC(CCCNS(=O)(=O)c2ccc(Br)cc2)CC1,25%,74% (active),-5%,93% (active),inactive,inactive,inactive,inactive
CCCc1cc(=O)[nH]c(-n2nc(C)cc2NC(=O)CC(c2ccccc2)c2ccccc2)n1,88% (active),39%,4%,97% (active),inactive,inactive,inactive,inactive
COc1ccc2ncc(F)c(CCN3CC[C@@H](CNCc4ccc5c(c4C)OCCO5)C3)c2n1,11%,17%,1%,94% (active),inactive,inactive,inactive,inactive
O=C(NC1CCCCC1)N(Cc1cccc(-c2cccc(CNC3CCCC3)c2)c1)C1CCN(Cc2ccccc2)CC1,90% (active),64% (active),-7%,96% (active),inactive,inactive,inactive,inactive
O=C(Nc1cccc(Cl)c1)N(CCCn1ccnc1)Cc1csc(-c2ccc(CNCc3ccccc3)cc2)n1,45%,11%,4%,102% (active),inactive,inactive,inactive,inactive
CC1CN(S(=O)(=O)c2ccc(NC(=O)c3cc(-c4ccccc4O)n[nH]3)cc2)CC(C)O1 (stereo unspecified),93% (active),21%,1%,97% (active),inactive,inactive,inactive,inactive
